# Reference: PubChem BioAssay (EPA / NIEHS)
# Records with an inconclusive call do not appear. The source made the active and inactive calls. Rule for the calls: active = hit-call score of the fitted dose curve at least 0.9, where 1 is the maximum; inconclusive = response in the unintended direction; inactive = score below 0.9.
# Target: human CYP2B6, CYP2B6 (gene 1555) (UniProt P20813)
# Assay: NVS_ADME_hCYP2B6: NovaScreen (NVS) CYP450-related Enzyme Activity (ADME) Assay for human CYP2B6 (AID 2283101)
# Protocol: NVS_ADME_hCYP2B6 is a biochemical, single-readout assay that uses extracted gene-proteins in a cell-free assay. Measurements were taken 1 hour after chemical dosing in a 96-well plate.NVS_ADME_hCYP2B6 is one of one assay component(s) measured or calculated from the NVS_ADME_hCYP2B6 assay. It is designed to make measurements of enzyme activity, a form of enzyme reporter, as detected with fluorescence intensity signals by Fluorescence technology.Data from the assay component NVS_ADME_hCYP2B6 was analyzed into 1 assay endpoint. This assay endpoint, NVS_ADME_hCYP2B6, was analyzed in the positive analysis fitting direction relative to Acetonitrile as the negative control and baseline of activity. Using a type of enzyme reporter, loss-of-signal activity can be used to understand changes in the enzymatic activity as they relate to the gene CYP2B6. Furthermore, this assay endpoint can be referred to as a primary readout, because this assay has produced multiple assay endpoints where this one serves a enzymatic activity function. To generalize the intended target to other relatable targets, this assay endpoint is annotated to the cyp intended target family, where the subfamily is xenobiotic metabolism.
# Binding assays used specific radioligands (tritiated, iodinated) with non-radioactive competitive displacement ligands in agonist or antagonist protocols (as indicated) and various reference compounds and inhibitors to titrate specific binding to receptors and transporters. Most enzyme assays (CYPs, kinases, phosphatases, proteases, HDACs) used recombinant protein and specific substrates (fluorescence mostly, some colorimetric and radioactive) and inhibitors, followed by a biochemical separation of substrate and product. All assays for the biochemical HTS were initially run in duplicate at a single concentration (10 uM for CYP450 assays and 25 uM for all others). […] Each assay was run with positive and negative controls, and concurrent controls on every plate. The follow-up (secondary) screen tested active chemical-pairs in concentration series, as well as a few additional assays not tested in the primary screen, some selected negative inactives, and several cases re-run in the concentration series for confirmatory purposes.
# human CYP2B6, CYP2B6 (gene 1555), sequence (P20813 whole entry, looked up): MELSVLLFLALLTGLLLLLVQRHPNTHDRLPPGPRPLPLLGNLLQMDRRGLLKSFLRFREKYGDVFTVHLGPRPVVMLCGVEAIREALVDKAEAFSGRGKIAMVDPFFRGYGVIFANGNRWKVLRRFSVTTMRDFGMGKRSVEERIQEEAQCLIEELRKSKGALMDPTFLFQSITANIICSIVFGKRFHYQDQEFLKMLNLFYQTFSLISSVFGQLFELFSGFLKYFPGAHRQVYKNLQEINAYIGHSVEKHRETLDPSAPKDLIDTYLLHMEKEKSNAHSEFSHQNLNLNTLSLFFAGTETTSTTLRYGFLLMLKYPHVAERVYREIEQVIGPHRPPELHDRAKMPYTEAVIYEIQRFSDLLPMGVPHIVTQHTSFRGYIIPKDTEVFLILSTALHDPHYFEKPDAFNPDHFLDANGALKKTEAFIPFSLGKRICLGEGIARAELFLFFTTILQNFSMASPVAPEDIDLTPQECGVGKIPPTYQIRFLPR
row,SMILES,AC50
1,CCOP(=S)(OCC)Oc1ccc2c(C)c(Cl)c(=O)oc2c1,0.433 µM (active)
2,CCCSP(=O)(OCC)Oc1ccc(Br)cc1Cl (stereo not drawn),11.3 µM (active)
3,FC(F)C(F)(F)OCC(Cn1cncn1)c1ccc(Cl)cc1Cl (stereo not drawn),3.74 µM (active)
4,CCOC(=O)CC(SP(=O)(OC)OC)C(=O)OCC (stereo not drawn),2.49 µM (active)
5,CC(C1CC1)C(O)(Cn1cncn1)c1ccc(Cl)cc1 (stereo not drawn),6.32 µM (active)
6,C[Si](Cn1cncn1)(c1ccc(F)cc1)c1ccc(F)cc1,0.238 µM (active)
7,CC[C@H](C)[C@H]1O[C@]2(C=C[C@@H]1C)C[C@@H]1C[C@@H](C/C=C(\C)[C@@H](O[C@H]3C[C@H](OC)[C@@H](O[C@H]4C[C@H](OC)[C@@H](NC)[C@H](C)O4)[C@H](C)O3)[C@@H](C)/C=C/C=C3\CO[C@@H]4[C@H](O)C(C)=C[C@@H](C(=O)O1)[C@]34O)O2,8.42 µM (active)
8,Nc1c(Cl)cc([N+](=O)[O-])cc1Cl,3.48 µM (active)
9,CCCOCC(=Nc1ccc(Cl)cc1C(F)(F)F)n1ccnc1,1.58 µM (active)
10,COP(=O)(OC)SCn1c(=O)oc2cc(Cl)cnc21,9 µM (active)
11,CCc1cccc(C)c1N(C(=O)CCl)C(C)COC (stereo not drawn),2.11 µM (active)
12,CCOP(=S)(OCC)Oc1ccc([N+](=O)[O-])cc1,0.99 µM (active)
13,CCc1cccc(CC)c1N(COC)C(=O)CCl,1.58 µM (active)
